Active and inactive are the calls of the source. Unless noted, the rule behind the calls is not given here.
What was measured:
[1] = anti-His antibody binders, primary screen, artefact control for SMM control protein annotation, biochemical, small-molecule microarray, 635 nm fluorescence (AID 1128); settings: anti-His Alexa647 antibody binding, higher = more signal;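 note: score merges feature fluorescence with signal-to-noise for each printed compound spot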
[2] = tested on: Human papillomavirus type 1a E7 protein (residues 1-88); assay: HPV1a E7 small-molecule binders, primary screen, biochemical, small-molecule microarray, residues 1-88, 635 nm (AID 1129); settings: small-molecule microarray binding, fluorescence 635 nm; higher = more signal
[3] = target: Focal adhesion kinase 1 (Homo sapiens) (UniProt Q05397); assay: small-molecule microarray binders of FAK, primary screen, biochemical, 635/667 nm fluorescence, BSA, DTT (AID 1130); settings: PTK2 binding, 635 nm fluorescence, higher = more signal;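 note: composite of spot emission at 667 nm and signal to noise over triplicate slides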
Chain of Focal adhesion kinase 1 (Homo sapiens) (Q05397 whole entry, looked up): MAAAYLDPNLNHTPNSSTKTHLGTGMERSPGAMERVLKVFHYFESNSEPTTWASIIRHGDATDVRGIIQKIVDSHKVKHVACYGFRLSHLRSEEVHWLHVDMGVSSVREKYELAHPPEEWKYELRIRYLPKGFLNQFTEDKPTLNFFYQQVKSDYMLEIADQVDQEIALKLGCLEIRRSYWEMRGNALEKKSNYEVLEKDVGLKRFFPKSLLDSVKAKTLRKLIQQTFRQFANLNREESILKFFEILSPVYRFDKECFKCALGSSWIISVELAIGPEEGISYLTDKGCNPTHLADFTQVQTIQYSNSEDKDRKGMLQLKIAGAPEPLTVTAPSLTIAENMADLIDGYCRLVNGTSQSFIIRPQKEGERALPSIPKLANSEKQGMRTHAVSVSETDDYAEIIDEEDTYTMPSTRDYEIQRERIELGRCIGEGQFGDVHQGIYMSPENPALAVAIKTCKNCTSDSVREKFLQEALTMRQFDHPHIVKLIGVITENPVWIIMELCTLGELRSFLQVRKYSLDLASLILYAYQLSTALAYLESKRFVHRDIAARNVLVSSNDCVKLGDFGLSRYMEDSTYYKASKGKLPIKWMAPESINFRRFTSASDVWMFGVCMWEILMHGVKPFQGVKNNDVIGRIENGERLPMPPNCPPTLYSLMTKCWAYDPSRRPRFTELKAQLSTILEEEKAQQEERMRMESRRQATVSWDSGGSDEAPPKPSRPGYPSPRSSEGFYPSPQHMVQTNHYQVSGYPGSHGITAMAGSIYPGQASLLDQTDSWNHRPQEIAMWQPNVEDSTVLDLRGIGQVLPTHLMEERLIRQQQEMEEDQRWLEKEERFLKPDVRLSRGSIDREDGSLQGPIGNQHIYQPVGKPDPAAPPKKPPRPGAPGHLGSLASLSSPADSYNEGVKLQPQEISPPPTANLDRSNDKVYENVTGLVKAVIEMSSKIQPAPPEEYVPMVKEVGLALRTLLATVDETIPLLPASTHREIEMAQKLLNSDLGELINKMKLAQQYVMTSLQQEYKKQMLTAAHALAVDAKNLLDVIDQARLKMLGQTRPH

[4] = tested on: Fibrinogen (Alexa647-labelled); assay: fibrinogen binders on compound microarrays, profiling panel, artefact control for SMM control-protein annotation, biochemical, small-molecule microarray, 635/667 nm fluorescence (AID 1131); settings: fibrinogen-A647 binding fluorescence, higher = more signal;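 note: z-score merges 667 nm fluorescence with per-spot signal-to-noise over triplicate slides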
[5] = target: Follistatin (Homo sapiens) (UniProt P19883); assay: follistatin binders on small-molecule microarrays, primary screen, biochemical, small-molecule microarray, 635/667 nm fluorescence (AID 1132); settings: FST binding, 635 nm fluorescence, higher = more signal
Chain of Follistatin (Homo sapiens) (P19883 whole entry, looked up): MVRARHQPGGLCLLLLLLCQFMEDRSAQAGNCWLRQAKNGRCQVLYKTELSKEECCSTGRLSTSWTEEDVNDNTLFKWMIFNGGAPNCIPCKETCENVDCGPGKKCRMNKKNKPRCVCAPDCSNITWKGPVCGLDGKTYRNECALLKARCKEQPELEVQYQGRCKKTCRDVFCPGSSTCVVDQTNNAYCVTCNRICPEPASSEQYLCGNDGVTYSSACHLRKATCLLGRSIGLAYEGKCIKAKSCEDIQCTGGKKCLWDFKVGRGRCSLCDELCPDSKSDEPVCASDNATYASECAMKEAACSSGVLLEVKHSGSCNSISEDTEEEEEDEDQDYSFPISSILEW

[6] = target: Fibroblast growth factor 2 (Homo sapiens) (UniProt P09038); assay: FGF2 binders on small-molecule microarrays, primary screen, biochemical, small-molecule microarray, 635/667 nm fluorescence (AID 1133); settings: small-molecule microarray binding, FGF2, fluorescence 635/667; higher = more signal
Chain of Fibroblast growth factor 2 (Homo sapiens) (P09038 whole entry, looked up): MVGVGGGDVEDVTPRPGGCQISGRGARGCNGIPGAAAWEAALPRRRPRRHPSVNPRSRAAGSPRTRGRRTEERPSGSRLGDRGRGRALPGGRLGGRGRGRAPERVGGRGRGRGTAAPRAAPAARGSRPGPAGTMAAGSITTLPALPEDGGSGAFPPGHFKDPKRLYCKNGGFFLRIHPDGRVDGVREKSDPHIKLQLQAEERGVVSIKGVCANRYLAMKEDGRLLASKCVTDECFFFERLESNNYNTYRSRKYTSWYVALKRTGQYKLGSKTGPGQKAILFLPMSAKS

[7] = mitochondrial membrane potential change in A549 cells, profiling panel, cell-based, JC-1 fluorescence, basal, 24 h, 100 nL (AID 1138); settings: higher = more signal;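 note: A549 lung adenocarcinoma cells under basal conditions with no added stimulus; test concentration not given here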
[8] = tested on: Lefty1; assay: Lefty1 binders on small-molecule microarrays, primary screen, biochemical, small-molecule microarray, 635/667 nm fluorescence (AID 1139); settings: small-molecule microarray binding, fluorescence 635/667; higher = more signal
[9] = tested on: wheat germ agglutinin (Triticum aestivum), Alexa647-labelled; assay: wheat germ agglutinin binders on compound microarrays, profiling panel, artefact control for SMM control-protein annotation, biochemical, small-molecule microarray, 635/667 nm fluorescence (AID 1140); settings: WGA-A647 binding, 635 nm fluorescence, higher = more signal;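 note: score merges 667 nm feature emission with signal to noise over triplicate slides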
[10] = target: Luciferin 4-monooxygenase (Photinus pyralis) (UniProt P08659); assay: firefly luciferase enzyme inhibitors, primary screen, biochemical, luminescence, purified enzyme, 2006 set (AID 1141); settings: SteadyGlo luminescence, 30 min, higher = more signal, called active from +8 up or from −8 down;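 note: cell-free assay with purified firefly luciferase at 100 ng per well in PBS; test concentration not given here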
Chain of Luciferin 4-monooxygenase (Photinus pyralis) (P08659 whole entry, looked up): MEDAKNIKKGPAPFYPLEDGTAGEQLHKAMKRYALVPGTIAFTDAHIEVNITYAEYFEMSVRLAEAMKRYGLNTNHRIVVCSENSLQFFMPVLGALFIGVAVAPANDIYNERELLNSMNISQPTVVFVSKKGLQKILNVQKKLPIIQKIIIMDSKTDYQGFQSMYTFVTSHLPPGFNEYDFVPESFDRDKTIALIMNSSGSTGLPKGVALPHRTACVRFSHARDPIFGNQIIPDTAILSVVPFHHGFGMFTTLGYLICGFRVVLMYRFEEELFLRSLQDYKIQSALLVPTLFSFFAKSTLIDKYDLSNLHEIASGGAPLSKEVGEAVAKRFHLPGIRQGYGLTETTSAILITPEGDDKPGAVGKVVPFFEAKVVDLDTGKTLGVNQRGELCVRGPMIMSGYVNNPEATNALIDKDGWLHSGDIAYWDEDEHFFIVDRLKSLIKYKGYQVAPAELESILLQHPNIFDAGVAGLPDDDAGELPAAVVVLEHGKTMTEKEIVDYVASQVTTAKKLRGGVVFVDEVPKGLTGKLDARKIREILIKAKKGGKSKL

[11] = tested on: Wnt5a (protein binding on small-molecule microarray); assay: Wnt5a binders on small-molecule microarray, primary screen, biophysical, 635/667 nm fluorescence (AID 1142); settings: 635 nm fluorescence, higher = more signal;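 note: fluorescence read at 667 nm with signal to noise per printed feature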
[12] = cell viability in Huh7 cells, primary screen, cytotoxicity control for HCV replication inhibitor project, CellTiter-Glo luminescence, basal, 48 h (AID 1143); settings: Huh7 HCV replicon, higher = more signal, called active from +8 up or from −8 down;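 note: Huh7 hepatoma cells carrying a hepatitis C replication reporter with no stimulus; test concentration not given here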
[13] = P. aeruginosa biofilm formation inhibitors, primary screen, PAO1 strain, BacTiter-Glo luminescence, LB-PBS (AID 1144); settings: 12 h, higher = more signal
[14] = CREB reporter modulators without forskolin, primary screen, cell-based, PC12, CRE-LacZ reporter, unstimulated (AID 1145); settings: no forskolin, luminescence, 4.5 h, higher = more signal, called active from +8 up or from −8 down
[15] = CREB reporter modulators under forskolin, primary screen, cell-based, PC12, CRE-LacZ reporter, forskolin-stimulated (AID 1146); settings: luminescence, 4.5 h, higher = more signal, called active from +8 up or from −8 down;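 note: PC12 cells with 6xCRE LacZ reporter stimulated by forskolin 10 µM; beta-galactosidase reporter signal reflecting CREB driven transcription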
[16] = target: Streptavidin (Streptomyces avidinii) (UniProt P22629); assay: streptavidin binders on small-molecule microarray, primary screen, artefact control for SMM compound annotation, biophysical, 635/667 nm fluorescence (AID 1147); settings: streptavidin binding, higher = more signal;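 note: signal reflects streptavidin binding to arrayed compounds as a control protein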
Chain of Streptavidin (Streptomyces avidinii) (P22629 whole entry, looked up): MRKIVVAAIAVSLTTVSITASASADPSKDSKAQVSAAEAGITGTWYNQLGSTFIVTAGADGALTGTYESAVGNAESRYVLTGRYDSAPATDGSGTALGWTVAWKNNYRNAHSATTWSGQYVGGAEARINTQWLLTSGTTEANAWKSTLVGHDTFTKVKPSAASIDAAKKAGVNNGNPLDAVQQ

[17] = small-molecule binders of probe aInhba, primary screen, biochemical, small-molecule microarray, 635/667 nm fluorescence (AID 1148); settings: higher = more signal;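 note: score merges 667nm spot fluorescence with signal-to-noise for antibody binding to printed compounds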
[18] = target: Torsin-1A (Homo sapiens) (UniProt O14656); assay: torsin A binders from cell lysate, primary screen, small-molecule microarray, wild-type, 635/667 nm (AID 1149); settings: COS7 hTOR1A-WT lysate, 635 nm fluorescence, higher = more signal
Chain of Torsin-1A (Homo sapiens) (O14656 whole entry, looked up): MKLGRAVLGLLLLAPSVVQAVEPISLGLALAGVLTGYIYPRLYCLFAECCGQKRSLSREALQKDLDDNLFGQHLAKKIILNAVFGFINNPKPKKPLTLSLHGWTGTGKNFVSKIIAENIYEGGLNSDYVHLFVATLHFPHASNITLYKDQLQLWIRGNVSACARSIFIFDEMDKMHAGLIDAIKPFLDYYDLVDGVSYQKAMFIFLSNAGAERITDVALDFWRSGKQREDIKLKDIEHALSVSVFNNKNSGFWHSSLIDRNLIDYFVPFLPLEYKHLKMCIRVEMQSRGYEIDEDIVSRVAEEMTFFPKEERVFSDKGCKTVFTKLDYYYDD

[19] = target: Torsin-1A (Homo sapiens) (UniProt O14656); assay: small-molecule binders of mutant TOR1A in lysate, primary screen, cell lysate, small-molecule microarray, COS7 lysate, 635/667 nm fluorescence (AID 1150); settings: COS7 hTOR1A mutant lysate, 635 nm fluorescence, higher = more signal;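 note: score pools 667 nm emission and signal to noise measuring lysate protein binding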
[20] = tested on: Sonic hedgehog protein (Shh); assay: small-molecule binders of Shh protein, primary screen, biochemical, small-molecule microarray, 635/667 nm fluorescence (AID 1151); settings: small-molecule microarray binding, 635 nm fluorescence; higher = more signal;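 note: Shh protein binding to compounds spotted on small-molecule microarray slides; score combines spot fluorescence intensity with signal-to-noise across triplicate slides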

Structure (SMILES) | composite z-score [1] | composite z-score [2] | composite z-score [3] | composite z-score [4] | composite z-score [5] | composite z-score [6] | z-score [7] | composite z-score [8] | composite z-score [9] | z-score [10] | composite z-score [11] | z-score [12] | z-score [13] | z-score [14] | z-score [15] | composite z-score [16] | composite z-score [17] | composite z-score [18] | composite z-score [19] | composite z-score [20]
N#Cc1ccc(NN2C(C(O)c3cccc4ccccc34)C=CC3C(=O)N(c4ccccc4)C(=O)C32)cc1 (stereo not given) | 1.06 | 1.24 | 0.413 | 0.965 | 1.23 | -0.24 | 1.11 | 0.279 | 1.24 | 0.512 (inactive) | 0.305 | 0.128 (inactive) | -0.811 (inactive) | -0.708 (inactive) | -0.302 (inactive) | 1.75 | 0.49 | 0.612 | 0.358 | -0.335
CC=CC1=C(CO)[C@H](O)[C@H]2O[C@H]2[C@H]1O | 0.189 | 0.277 | -0.0741 | -0.0409 | 0.589 | 1.06 | -0.565 | 0.871 | -0.191 | -0.115 (inactive) | 0.261 | 0.678 (inactive) | 1.58 (inactive) | 0.292 (inactive) | 0.798 (inactive) | 0.082 | -0.0719 | 0.769 | -0.0205 | 1.14
O=C1O[C@@H](c2ccccc2)[C@@H](c2ccccc2)N2[C@@H](c3ccc(OCCO)cc3)[C@]3(C(=O)Nc4ccccc43)[C@@H](C(=O)N3CCN(c4ncccn4)CC3)[C@H]12 | 1.08 | 1.18 | 0.687 | 0.489 | 1.28 | 1.17 | -0.473 | 1.19 | 0.929 | -1.4 (inactive) | 0.22 | -0.704 (inactive) | 0.349 (inactive) | 0.865 (inactive) | 3.05 (inactive) | 0.557 | 0.175 | 0.403 | 0.94 | 1.14
[N-]=[N+]=NCc1ccccc1[C@@H]1OC(c2ccc(OCCCO)cc2)=N[C@]1(Cc1ccccc1)C(=O)N1CCOCC1 | 2.32 | 1.11 | 0.373 | 0.998 | 1.15 | 0.593 | 1.23 | 0.115 | 1.26 | -0.633 (inactive) | 0.599 | -3.55 (inactive) | 0.369 (inactive) | -0.0017 (inactive) | 0.531 (inactive) | 1.66 | 0.618 | 3.2 | 3.32 | 0.0283
COC(=O)[C@H](C)NC(=O)CCC1CC(OC(=O)NCCc2ccc(F)cc2)CC2(CCCC(COC(=O)NCCc3ccc(Cl)cc3)O2)O1 (stereo not given in full) | 0.225 | 0.966 | 0.167 | 0.873 | 0.646 | 1.05 | 0.994 | 1.25 | 0.766 | 0.0182 (inactive) | 0.606 | -0.195 (inactive) | -0.739 (inactive) | -0.0732 (inactive) | -0.195 (inactive) | 1.07 | -0.0937 | 2.31 | -0.177 | 1.31
